For nine molecules, outcome and Potency results are on record in PubChem BioAssay (Tox21).

Records with an inconclusive call do not appear. A number with no mark means an inactive call. Activity calls are given as the source filed them. Unless noted, calls follow the shape of the dose curve; as a rule, active = well fitted curve in the direction sought with a large enough effect in the repeat runs; inconclusive = weak or mixed curves; inactive = no such curve, though single readings can be large; an effect the other way counts as inactive or inconclusive.

Assay [1] deals with Peroxisome proliferator-activated receptor delta (Homo sapiens) (UniProt Q03181). Briefly: qHTS assay to identify small molecule agonists of the peroxisome proliferator-activated receptor delta (PPARd) signaling pathway (AID 743212; calls by dose curve). The procedure, abridged:
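Read-out: beta-lactamase FRET fluorescence after 2 h room-temperature incubation with LiveBLAzer B/G substrate. Cells were HEK293H carrying a UAS-bla reporter for PPARd, treated at 37 C with DMSO-dissolved compounds.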
(In general: Quantitative high-throughput screening tests each substance at several concentrations.)

Assay [2] has the same target. Briefly: qHTS assay to identify small molecule antagonists of the peroxisome proliferator-activated receptor delta (PPARd) signaling pathway (AID 743215; active = well fitted inhibition curve with a large enough effect in the signal ratio in the repeat runs, not every such curve was filed as active; the % refers to the signal ratio;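 also: cells stimulated with agonist L165041 at 300 nM final during compound exposure; series mostly up to about 62 µM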). The procedure, abridged: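 HEK293H GeneBLAzer PPARd UAS-bla reporter cells; cpd + L165041 300 nM final, 17 h 37 C; LiveBLAzer B/G FRET substrate 2 h RT; fluorescence intensity read-out. Antagonist mode.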
Assay [3] can be described thus: qHTS assay to identify small molecule agonists of the farnesoid-X-receptor (FXR) signaling pathway - cell viability counter screen (AID 743218). Also: nearly all actives have a fitted effect of over 45% in size. The procedure, abridged:
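Luminescence from CellTiter-Glo, read after 30 min at RT, reports viability of GeneBLAzer FXR-UAS-bla HEK 293T cells treated 16 h with compounds in the wells used for the beta-lactamase reporter.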

The target of assay [4] is Bile acid receptor (Homo sapiens) (UniProt Q96RI1). Briefly: qHTS assay to identify small molecule agonists of the farnesoid-X-receptor (FXR) signaling pathway (AID 743220; active = well fitted activation curve with a large enough effect in the signal ratio in the repeat runs, not every such curve was filed as active; the % refers to the signal ratio). The procedure, abridged:
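FXR-UAS-bla HEK 293T cells carrying a UAS-driven beta-lactamase reporter were plated for 5 h at 37C/5% CO2, then exposed to DMSO-dissolved Tox21 10K compounds for 16 h at 37C. A LiveBLAzer B/G FRET substrate was loaded for 2 h at room temperature before fluorescence reading.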

Assay [5] in a line: qHTS assay to identify small molecule antagonists of the farnesoid-X-receptor (FXR) signaling pathway - cell viability counter screen (AID 743221; active = well fitted cell-killing curve with a large enough effect in the repeat runs, not every such curve was filed as active; also: nearly all actives have a fitted effect of over 50% in size; also: potency is read from the fitted curve at half-maximal effect). The procedure, abridged:
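Multiplexed counter screen: viability of FXR-bla HEK 293T cells under agonist stimulation by chenodeoxycholic acid (50 uM, final) and test compound for 16 h at 37 C, measured by CellTiter-Glo luminescence in the reporter wells.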

Assay [6] has as its target Vitamin D3 receptor (Homo sapiens) (UniProt P11473). Kind of assay: qHTS assay to identify small molecule agonists of the vitamin D receptor (VDR) signaling pathway (AID 743222; calls by dose curve). The procedure, abridged: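 Beta-lactamase reporter readout (LiveBLAzer B/G FRET, 2 h RT) in VDR-bla cells after 16 h compound treatment at 37C, 5% CO2; cells pre-incubated 4 h before pin transfer of DMSO solutions.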

For assay [7] the target is unchanged. Briefly: qHTS assay to identify small molecule antagonists of the vitamin D receptor (VDR) signaling pathway (AID 743223; active = well fitted inhibition curve with a large enough effect in the signal ratio in the repeat runs, not every such curve was filed as active; the % refers to the signal ratio). The procedure, abridged: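 Cells carrying a VDR-driven beta-lactamase reporter (VDR-bla) were co-treated with compound and 3 nM final 1alpha,25-dihydroxyvitamin D3 for 16 h at 37C; reporter activity was measured as FRET substrate fluorescence after 2 h at room temperature.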

Assay [8] in a line: qHTS assay to identify small molecule agonists of the vitamin D receptor (VDR) signaling pathway - cell viability counter screen (AID 743224). Also: series mostly up to about 63 µM; nearly all actives have a fitted effect of over 50% in size. The procedure, abridged: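 Cytotoxicity counter screen: VDR-bla cells, 16 h compound exposure at 37C, 5% CO2; CellTiter-Glo luminescence, 30 min RT, same wells as bla read.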
Assay [9] in a line: qHTS assay to identify small molecule antagonists of the vitamin D receptor (VDR) signaling pathway - cell viability counter screen (AID 743225). Also: nearly all actives have a fitted effect of over 50% in size. The procedure, abridged:
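HEK293T VDR-bla; cpd + 1a,25-(OH)2D3 3 nM final, 16 h 37C/5% CO2; B/G FRET substrate 2 h RT; then CellTiter-Glo 30 min RT, luminescence.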

Assay [10] can be described thus: qHTS assay to identify small molecule agonists of the NFkB signaling pathway - cell viability counter screen (AID 1159515; calls by dose curve; also: series mostly up to about 61 µM; nearly all actives have a fitted effect of over 55% in size). The procedure, abridged: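 ME-180 NFkB-bla cells, 2,000/well; overnight attach; compound 5 hr, 37 C/5% CO2; LiveBLAzer substrate 1.5 hr RT; then CellTiter-Glo in same wells, 30 min RT, luminescence read.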
A short description of assay [11]: qHTS assay to identify small molecule agonists of the endoplasmic reticulum stress response signaling pathway (AID 1159516; active = well fitted activation curve with a large enough effect in the signal ratio in the repeat runs, not every such curve was filed as active; the % refers to the signal ratio). The procedure, abridged:
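HeLa ESRE-bla reporter line; cpd 5 h, 37 C/5% CO2; LiveBLAzer B/G FRET substrate 2 h RT; ex 405, em 460/530 nm.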

Assay [12] is described as follows: qHTS assay to identify small molecule agonists of the endoplasmic reticulum stress response signaling pathway - cell viability counter screen (AID 1159517; calls by dose curve;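 also: HeLa cells carrying an ER stress response element beta-lactamase reporter; series mostly up to about 61 µM; nearly all actives have a fitted effect of over 50% in size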). The procedure, abridged: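 Steps: seed 1,500 ESRE-bla HeLa cells per well; incubate overnight at 37 C, 5% CO2; add compounds in DMSO for 5 hr; run FRET substrate 2 hr RT; add CellTiter-Glo, wait 30 min, read luminescence.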

Assay [13] is described as follows: qHTS assay to identify small molecule antagonists of the retinoid-related orphan receptor gamma (ROR-gamma) signaling pathway - cell viability counter screen (AID 1159520). Also: nearly all actives have a fitted effect of over 50% in size. The procedure, abridged:
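Tet-on ROR gamma CHO cells were given compounds for 2 hr, then doxycycline hyclate at 1 uM final, and incubated 16 hr at 37 C. Viability was measured as ATP content by CellTiter-Glo luminescence.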

Assay [14] addresses Nuclear receptor ROR-gamma (Homo sapiens) (UniProt P51449). Kind of assay: qHTS assay to identify small molecule antagonists of the retinoid-related orphan receptor gamma (ROR-gamma) signaling pathway (AID 1159521). The procedure, abridged:
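Cells were plated, rested 4 h at 37 C, exposed to compounds for 2 h, then given 1 uM final doxycycline hyclate to induce RORγ expression. After 16 h, ONE-Glo luminescence from the ROR response element reporter was measured.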

Assay [15] is described as follows: qHTS assay to identify small molecule agonists of the AP-1 signaling pathway - cell viability counter screen (AID 1159525; calls by dose curve; also: nearly all actives have a fitted effect of over 55% in size). The procedure, abridged:
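Same-well cytotoxicity counter screen of the Tox21 10K library in ME-180 cells. The readout is ATP-dependent luminescence after 5 h compound treatment. Data are normalised to DMSO and tetra n-octyl ammonium bromide controls.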

A short description of assay [16]: qHTS assay to identify small molecule agonists of the peroxisome proliferator-activated receptor delta (PPARd) signaling pathway - cell viability counter screen (AID 743211). Also: nearly all actives have a fitted effect of over 55% in size. The procedure, abridged: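 Counter screen for cytotoxicity run in parallel with the PPARd reporter screen. Beta-lactamase reporter HEK293H cells exposed to compounds 17 h; ATP-based CellTiter-Glo luminescence quantified viability.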

Assay [17] in a line: qHTS assay to identify small molecule agonists of the AP-1 signaling pathway (AID 1159526; calls by dose curve).
A short description of assay [18]: qHTS assay to identify small molecule antagonists of the peroxisome proliferator-activated receptor delta (PPARd) signaling pathway - cell viability counter screen (AID 743213). Also: nearly all actives have a fitted effect of over 50% in size. The procedure, abridged:
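Viability counter-screen, qHTS format: PPARd-bla HEK293H, L165041 300 nM final, 17 h compound exposure at 37 C, CellTiter-Glo luminescence after 30 min RT.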

The target in assay [19] is Bile acid receptor (Homo sapiens) (UniProt Q96RI1). Briefly: qHTS assay to identify small molecule antagonists of the farnesoid-X-receptor (FXR) signaling pathway (AID 743217; active = well fitted inhibition curve with a large enough effect in the signal ratio in the repeat runs, not every such curve was filed as active; the % refers to the signal ratio). The procedure, abridged:
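Read-out: beta-lactamase FRET fluorescence (LiveBLAzer B/G substrate, 2 h, room temperature) in GeneBLAzer FXR-UAS-bla HEK 293T cells. Compounds were co-dosed with 50 uM chenodeoxycholic acid (final) and incubated 16 h at 37 °C.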

Peroxisome proliferator-activated receptor delta (Homo sapiens), sequence (Q03181 whole entry, looked up): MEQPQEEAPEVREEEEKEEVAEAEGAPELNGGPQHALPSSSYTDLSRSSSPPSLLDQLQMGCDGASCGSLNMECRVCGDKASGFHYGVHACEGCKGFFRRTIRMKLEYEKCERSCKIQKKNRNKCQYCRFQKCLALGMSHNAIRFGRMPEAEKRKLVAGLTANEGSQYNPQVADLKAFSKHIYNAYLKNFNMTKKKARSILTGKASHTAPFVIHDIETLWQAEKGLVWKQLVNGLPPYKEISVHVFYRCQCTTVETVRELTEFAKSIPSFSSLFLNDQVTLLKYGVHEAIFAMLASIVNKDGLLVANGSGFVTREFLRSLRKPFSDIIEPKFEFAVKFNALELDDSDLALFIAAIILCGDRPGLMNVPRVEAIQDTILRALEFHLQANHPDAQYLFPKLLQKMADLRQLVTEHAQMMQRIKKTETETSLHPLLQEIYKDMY
Bile acid receptor (Homo sapiens), sequence (Q96RI1 whole entry, looked up): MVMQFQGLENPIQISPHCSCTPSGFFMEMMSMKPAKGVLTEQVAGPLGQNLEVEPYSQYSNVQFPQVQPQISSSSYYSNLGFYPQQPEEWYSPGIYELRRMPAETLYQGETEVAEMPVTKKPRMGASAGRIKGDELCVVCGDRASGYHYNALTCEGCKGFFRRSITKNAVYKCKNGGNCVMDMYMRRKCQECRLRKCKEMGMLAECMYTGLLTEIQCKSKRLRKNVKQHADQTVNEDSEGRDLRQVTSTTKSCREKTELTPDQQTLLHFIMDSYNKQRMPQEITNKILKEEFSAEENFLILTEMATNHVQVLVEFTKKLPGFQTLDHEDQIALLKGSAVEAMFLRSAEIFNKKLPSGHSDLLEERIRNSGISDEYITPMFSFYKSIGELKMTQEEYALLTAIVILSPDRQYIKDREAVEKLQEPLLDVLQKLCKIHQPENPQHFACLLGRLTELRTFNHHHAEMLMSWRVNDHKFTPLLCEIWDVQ
Vitamin D3 receptor (Homo sapiens), sequence (P11473 whole entry, looked up): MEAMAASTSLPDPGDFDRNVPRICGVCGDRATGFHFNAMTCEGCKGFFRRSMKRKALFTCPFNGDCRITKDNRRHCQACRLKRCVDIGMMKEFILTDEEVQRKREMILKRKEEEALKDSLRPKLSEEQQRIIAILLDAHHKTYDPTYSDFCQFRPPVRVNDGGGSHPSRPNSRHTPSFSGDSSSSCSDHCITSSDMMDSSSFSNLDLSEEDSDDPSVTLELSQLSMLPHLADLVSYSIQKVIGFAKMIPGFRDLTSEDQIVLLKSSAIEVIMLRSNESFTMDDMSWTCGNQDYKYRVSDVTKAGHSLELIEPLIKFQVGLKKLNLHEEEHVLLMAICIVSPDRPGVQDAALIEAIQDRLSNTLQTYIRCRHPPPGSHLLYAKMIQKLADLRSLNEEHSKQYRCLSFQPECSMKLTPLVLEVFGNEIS

`CC(=O)SCc1ccco1`: the molecule was classed as inactive in assay [1], in assay [2], in [4], in [6] and in [12]. The Potency entry in assay [3], in [5], in assay [7], in assay [8], in assay [9] and in assay [10] was “inactive” throughout. Further, the Potency result in assay [11], in assay [13], in assay [14] and in assay [15] was “inactive” throughout.

For the molecule `O=C(O)C(c1ccc(Cl)cc1)c1ccc(Cl)cc1`, the Potency entry in [16], in [3], in [5], in assay [8], in assay [10] and in [11] was “inactive” throughout. Moreover, the Potency result in assay [14], in assay [15] and in assay [17] was “inactive” throughout. In addition, the result in assay [1], in assay [4], in assay [6] and in assay [12] was inactive.

Regarding `ClC(Cl)(Cl)c1ccc(C(Cl)(Cl)Cl)cc1`, the Potency result in assay [16], in [18], in assay [3], in [5], in assay [7] and in assay [8] was “inactive” in each case. Also, the Potency entry in assay [9], in [10], in assay [11], in [13], in assay [14] and in assay [15] was “inactive” throughout. For the same molecule, the call in assay [6] and in assay [12] was inactive.

Turning to `CN(c1nccc(=O)[nH]1)C1CCN(c2nc3ccccc3n2Cc2ccc(F)cc2)CC1`, the Potency entry in assay [3], in [5], in assay [8], in assay [10], in assay [11] and in assay [14] was “inactive” throughout. Moreover, the Potency entry in assay [15] and in assay [17] was “inactive” each time. The call in [6] and in assay [12] was inactive.

As for `CN1CCC(=C2c3ccccc3CCc3sccc32)CC1`, the result in assay [1], in assay [2], in [4] and in assay [12] was inactive. The Potency result in assay [8], in assay [10], in assay [11], in [13], in assay [14] and in assay [15] was “inactive” each time.

In the case of `C=CC(C)(CCC=C(C)C)OC(=O)c1ccccc1` (stereo not given), the Potency result in assay [16], in assay [3], in assay [5], in [8], in assay [10] and in assay [11] was “inactive” throughout. Also, the Potency result in [13], in assay [14] and in assay [15] was “inactive” in each case. Moreover, the call in assay [19], in [4] and in [12] was inactive.

`CC(=O)NCCCS(=O)(=O)O`: the Potency entry in [16], in assay [18], in assay [3], in assay [5], in assay [8] and in assay [9] was “inactive” each time. Also, the Potency result in [10], in assay [11], in [14], in [15] and in assay [17] was “inactive” in each case. Moreover, the result in assay [1], in assay [2], in assay [19], in assay [4] and in [12] was inactive.

Consider `CCCCCOC(=O)c1ccc(O)cc1`, for which the result in assay [1], in [2], in assay [4], in assay [6] and in assay [12] was inactive. Also, the Potency entry in [18], in assay [5], in assay [8], in assay [9], in [10] and in assay [11] was “inactive” each time. Moreover, the Potency result in assay [13], in assay [14] and in [15] was “inactive” each time.

On to `OCC1CC2CC1C1CCC(CO)C21` (stereo not given), for which the Potency result in assay [16], in [18], in assay [7], in assay [8], in [9] and in assay [10] was “inactive” throughout. Besides, the Potency entry in assay [11], in [14], in assay [15] and in [17] was “inactive” each time. Further, the result in assay [1], in assay [2], in [4], in assay [6] and in assay [12] was inactive. Further, the Potency in assay [5] is 24.5 µM (active).
